# Results from paper PMC4336329 (PLoS ONE, 2015).
# Hit rate of the full screen: of about 310,000 compounds, about 14,000 (4.5%) showed an effect of 50% or more. The effect is printed as a negative number. The sample as a whole holds a higher share of strong results than the screen did.
# Target: human ether-à-go-go-related gene (hERG) potassium channel (human, UniProt Q12809)
# Assay: primary screen, population patch clamp on CHO cells stably expressing hERG; higher = less effect of the substance
# 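Note: peak tail current of the secondary pulse compared with the same well before compound.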
# Chain of human ether-à-go-go-related gene (hERG) potassium channel (Q12809 whole entry, looked up): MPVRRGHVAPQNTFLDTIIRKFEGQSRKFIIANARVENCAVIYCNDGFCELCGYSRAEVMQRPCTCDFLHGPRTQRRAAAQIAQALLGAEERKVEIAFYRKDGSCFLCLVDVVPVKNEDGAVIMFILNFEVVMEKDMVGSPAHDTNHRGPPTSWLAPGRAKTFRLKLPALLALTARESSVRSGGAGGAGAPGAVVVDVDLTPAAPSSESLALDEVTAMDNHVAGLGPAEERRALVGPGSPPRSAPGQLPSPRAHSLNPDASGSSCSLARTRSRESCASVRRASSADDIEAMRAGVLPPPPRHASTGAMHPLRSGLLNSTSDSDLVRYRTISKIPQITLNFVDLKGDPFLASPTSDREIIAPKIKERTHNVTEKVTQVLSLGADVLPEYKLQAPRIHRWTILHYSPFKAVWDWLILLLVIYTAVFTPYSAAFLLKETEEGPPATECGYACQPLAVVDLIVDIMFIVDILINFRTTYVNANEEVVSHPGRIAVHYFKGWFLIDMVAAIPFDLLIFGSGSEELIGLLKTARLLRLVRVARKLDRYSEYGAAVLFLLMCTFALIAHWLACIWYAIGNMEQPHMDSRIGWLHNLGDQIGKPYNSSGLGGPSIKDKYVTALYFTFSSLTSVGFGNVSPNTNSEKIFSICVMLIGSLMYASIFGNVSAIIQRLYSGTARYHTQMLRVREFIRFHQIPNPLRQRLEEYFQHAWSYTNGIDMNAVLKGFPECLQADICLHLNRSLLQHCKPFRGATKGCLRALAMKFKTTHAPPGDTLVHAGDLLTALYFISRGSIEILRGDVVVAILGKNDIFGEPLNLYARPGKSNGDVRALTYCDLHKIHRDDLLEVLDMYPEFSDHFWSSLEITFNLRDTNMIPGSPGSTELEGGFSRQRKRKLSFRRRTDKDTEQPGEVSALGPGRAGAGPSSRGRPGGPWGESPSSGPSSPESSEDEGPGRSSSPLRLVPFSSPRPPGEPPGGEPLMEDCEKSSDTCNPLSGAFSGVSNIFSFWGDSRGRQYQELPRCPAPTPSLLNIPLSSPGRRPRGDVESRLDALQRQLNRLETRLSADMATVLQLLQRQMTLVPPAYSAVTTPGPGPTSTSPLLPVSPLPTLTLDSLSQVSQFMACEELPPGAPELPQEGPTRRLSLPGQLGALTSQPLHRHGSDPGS
row,Compound,"hERG current change (%, negative = inhibition) at 10uM [%]"
1,COc1cccc2c(N/N=C/c3ccco3)cc(C)nc12,-5.81
2,O=C1c2ccccc2N(Cc2ccc(Cl)cc2)C2=NCCN12,-13.5
3,CCC(C)NC(=O)C1CCN(S(=O)(=O)c2ccc(-n3cnnn3)cc2)CC1 (stereo not drawn),3.26
4,CCOC(=O)c1sc(=NC(=O)COc2ccc(Cl)cc2)n(C)c1C,3.44
5,Cc1ccc(NC(=O)COc2coc(CN3CCN(Cc4ccccc4)CC3)cc2=O)cc1,-73.3
6,COc1ccc(F)cc1C(=O)C1CCCN(Cc2ccc3c(c2)OCCO3)C1 (stereo not drawn),-54.3
7,Cc1cc(CNC(=O)COc2ccc(C#N)cc2)c2ccccc2n1,-47.2
8,Cc1cc(C[n+]2ncsc2N)c2ncccc2c1.[Br-],-33.8
9,CSc1ccc(/C=N/N2CCN(Cc3ccccc3)CC2)cc1,-5.46
10,O=C(Cc1cccc(F)c1F)NC1CCCN(Cc2ccc(Cl)cc2)C1 (stereo not drawn),-21.7
11,CCOc1cccc(CN2CCC(N3CCC(C(=O)NCC4CCCO4)CC3)CC2)c1 (stereo not drawn),-10.5
12,OCC1CCCN(Cc2ccc(-c3ccccc3)cc2)C1 (stereo not drawn),-28.4
13,O=C(Cc1ccccc1)Nc1ccc(C(=O)NCc2ccccc2)cc1,11.2
14,CCN(Cc1ccccc1)C(=O)CSc1n[nH]c(N)n1,33.6
15,CCc1ccc(NC(=S)N(CCCN2CCN(C)CC2)Cc2cccs2)cc1,-62.5
16,CCOC(=O)N1CCN(CC(O)COc2cc(C)ccc2C(C)C)CC1.Cl (stereo not drawn),-26.8
17,O=C(CSc1nnc(NC(=O)C2CC(=O)N(c3ccccc3)C2)s1)NCc1ccco1 (stereo not drawn),16.9

row,Compound,"hERG current change (%, negative = inhibition) at 10uM [%]"
1,COc1ccccc1N1CCN(C(=O)c2sc3nc(-c4ccccc4)cn3c2C)CC1,-35
2,CC1=NC(Nc2nc(C)c3ccccc3n2)=NC(C)(C)C1,-69.4
3,Cc1cccc(OCC(=O)NNC(=O)c2cc3ccccc3oc2=O)c1,-9.32
4,Cc1ccc(C(=O)c2c3ccc(C(F)(F)F)cc3[n+]([O-])n2CCC(N)=O)cc1,-66.2
5,CCn1c(SCC(=O)Nc2ccc(C(C)=O)cc2)nc2nc3c(cc2c1=O)CCCC3,-20.5
6,CCCN(c1ccccc1C(=O)O)S(=O)(=O)c1ccc2c(c1)n(C)c(=O)n2C,19.8
7,CC1CC(C(F)(F)F)n2ncc(C(=O)O)c2N1 (stereo not drawn),11.5
8,C=CCn1c(Oc2ccc(C=O)cc2OCC)nc2c1c(=O)n(C)c(=O)n2C,24.4
9,Cc1noc(C(=O)Nc2c(C)nn(Cc3ccccc3)c2C)c1Cl,4.71
10,COc1ccc(-c2c(C(F)(F)F)oc3cc(OCC(=O)Nc4ccccc4C(F)(F)F)ccc3c2=O)cc1OC,4.91
11,Cc1cccc(NCc2ccc([N+](=O)[O-])s2)c1,-26.7
12,O=C(O)C(=O)O.O=C(c1ccc(F)cc1)N1CCN(C2CCCCC2)CC1,-62.1
13,O=C(/C=C/c1ccc(F)cc1)N1CCN(Cc2ccccc2)CC1,-40.6
14,COc1ccccc1NC(=O)CSc1nnc(Cn2nnc(-c3ccccc3)n2)n1-c1ccccc1,-5.02
15,Nc1c(-c2cccc(Cl)c2)cnn1-c1ccccc1,-60.3
16,C=CCNC(=O)C12CC3(C)CC(C)(CC(C)(C3)C1)C2,-11.8
